IL2 activator – IL-2 activation; IL-2 activation reporter assay, cell-based qHTS; stimulated with anti-CD3/CD4/CD28 beads; in transgenic mouse T cells; activation, % (series mostly up to about 46 µM); hit rate 0.065% among 360,000; in the data active means activation above about 50%; inconclusive means mostly about 30% to 49%; further: 0% is about no effect
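Unstimulated transgenic mouse T cells preincubated 60 min with compound, then stimulated with anti-CD3/anti-CD4-coated beads plus anti-CD28 for 18 h at 37 degrees C. IL-2 response read as EGFP and DsRed fluorescence by plate cytometry.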
BRCA1 expr act – BRCA1 expression activation. Potency, µM (doses to about 46.1 µM), for inactives: at the highest dose activation, usual class: activators. MCF7-BRCA1-FFLuc reporter, luminescence, 48 h; response scale: scaled: vehicle 0%, 10 µM genistein 100%. hit rate 1.1% among 380,000; further: potency means the concentration at half of the fitted maximal effect; nearly all actives have a fitted effect of over 80% in size
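MCF7-BRCA1-FFLuc, 2000 cells/well; 2 h attach, 37 °C/5% CO2; compound 48 h; luciferase substrate 15 min; luminescence end-point. Norm. to genistein 10 microM max activation and DMSO; concentration-response curves fitted.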
gsp ag – agonists of gsp mutant (McCune-Albright syndrome); gsp mutant cells, cAMP HTRF, 30 min; Potency, µM (doses to about 76.9 µM), inactives show at the top dose activation (cAMP increase), actives largely listed as activators; hit rate 0.13% among 340,000; AID 624287; active means well fitted activation curve with a large enough effect; inconclusive means small, poorly fitted or top-dose-only effect, or another doubt; inactive means no such curve, though single readings can be large or run the other way; cell line not stated here;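 further: phosphodiesterase inhibitor Ro 20-1724 added with compounds to block cAMP breakdown; potency means the concentration at half of the fitted maximal effect; nearly all actives have a fitted effect of over 60% in size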
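Cells stably selected in G418 were plated at 2000/well, grown 16-24 hr, then given compounds in DMSO with the PDE inhibitor […] (300 uM solution added) for 30 min at 37C; cAMP was read by HTRF.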
gsp antag – antagonists of gsp mutant (McCune-Albright syndrome). hit rate 0.4% among 340,000. gsp-mutant cells, cAMP HTRF, 30 min. Potency, µM (highest dose often 76.9 µM), inactives show at the top dose activity change, negative = inhibition, hits mostly inhibitors; calls by dose curve; cell line not stated here;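 further: intracellular cAMP measured with PDE inhibitor Ro 20-1724 present during compound exposure; potency means the concentration at half of the fitted maximal effect; on the % scale 0 is the no-effect control and ±100 the full control effect; nearly all actives have a fitted effect of over 65% in size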
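Measurement of cellular cAMP by homogeneous time-resolved fluorescence following a 30 min compound exposure at 37C. The PDE inhibitor […] was present throughout; the assay buffer was DPBS with 0.05% BSA and 0.005% Tween 20.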
mIDH1 inhibitor – blocks human mutant IDH1 R132H enzyme; Potency, µM (titrated, usually from 76.6 µM), without a hit: top-dose activity change, negative = inhibition, usual class: inhibitors; hit rate 0.093% among 390,000; O75874; IDH1-R132H enzyme, NADPH consumption, diaphorase/resazurin fluorescence; further: potency means the concentration at half of the fitted maximal effect; on the % scale 0 is the no-effect control and ±100 the full control effect; nearly all actives have a fitted effect of over 65% in size
Target sequence (O75874 whole entry R132H, stated change not applied): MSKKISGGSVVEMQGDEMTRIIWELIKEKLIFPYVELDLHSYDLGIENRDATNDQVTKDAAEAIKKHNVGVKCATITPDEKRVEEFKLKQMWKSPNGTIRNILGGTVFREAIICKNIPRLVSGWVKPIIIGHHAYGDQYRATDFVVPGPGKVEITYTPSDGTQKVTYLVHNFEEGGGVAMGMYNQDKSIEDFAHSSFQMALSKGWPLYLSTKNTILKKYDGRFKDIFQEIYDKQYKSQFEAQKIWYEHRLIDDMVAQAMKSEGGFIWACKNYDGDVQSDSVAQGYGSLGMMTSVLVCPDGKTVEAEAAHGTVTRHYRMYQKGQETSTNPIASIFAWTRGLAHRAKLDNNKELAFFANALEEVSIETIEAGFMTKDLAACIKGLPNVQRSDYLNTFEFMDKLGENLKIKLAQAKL
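IDH1-R132H (0.5 ug/mL dispensed) in pH 7.5 Tris buffer was preincubated 30 min with compound, then given a substrate mix of 0.016 mM NADPH and 2 mM alpha-KG for 80 min at room temperature; remaining NADPH was read by diaphorase/resazurin fluorescence.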
The depositor's hits bear a star; ? = inconclusive; . = not tested or not shown; [ ] = dose if it differs, or a comment. Sampled rows, rich in hits. Any-hit rate of the full collection: about 1.5%. Unless noted, the call rests on the fitted dose curve; in most records, active means well fitted curve in the direction sought with a large enough effect; inconclusive means small, poorly fitted or top-dose-only effect, or another doubt; inactive means no such curve, though single readings can be large; an effect the other way counts as inactive or inconclusive.

SMILES	IL2 activator	BRCA1 expr act	gsp ag	gsp antag	mIDH1 inhibitor
CCOC(=O)c1c(C)[nH]c(C)c1S(=O)(=O)N(C)CC(=O)Nc1ccc(C)cc1C	.	0.0%	.	.	-0.6%
CCOc1cc(N2CCOCC2)c(OCC)cc1NC(=O)c1c(C)noc1C	-3.8	-13.2%	-10.9%	35.5µM*	18.5%
CSc1nnc(NC(=O)c2nc(S(=O)(=O)Cc3cccc(C)c3)ncc2Cl)s1	-4.6	-48.9%	-9.1%[15.4 µM]	39.8µM*	-1.4%
N#C/C(=C/c1ccc(Sc2nc3ccccc3[nH]2)o1)c1cccc(F)c1	-0.7	-67.3%	17.2%	35.5µM*	-0.5%
COc1ccccc1CC(=O)NO	.	19.8%	.	.	.
CCC(=O)N/N=C/c1ccc(-c2ccc([N+](=O)[O-])cc2)o1	-0.3	12.6%	13.5%	?	0.0%
O=C(NCc1ccccn1)c1ccc(-c2ccccc2)cc1	-2.1	12.6µM*	-25.6%[15.4 µM]	-0.9%	1.9%
Cc1ccc(C(=O)OCC(=O)N2CCCCCC2)c(O)c1	1.0	12.6µM*	-3.0%	4.9%	0.3%
CN(CCC#N)c1ccc(/C=C/c2ccnc3ccccc23)cc1	.	-7.4%	.	.	.
COc1cccc(CN2CCN(C(=O)c3ccco3)CC2)c1	0.0	1.6%	9.5%	-1.9%	-7.8%
Cc1cccc(C)c1NC(=O)c1c[nH]c2ccccc12	1.3	3.55µM*	-33.7%	-14.6%	4.6%
O=C(CC1Nc2ccccc2NC1=O)Nc1cc(Cl)cc(Cl)c1 (configuration not stated)	1.3	-52.3%	-1.0%	-5.9%	3.4%
Cc1ccc(NC(=O)c2ccc3nsnc3c2)c(Cl)c1	0.4	1µM*	-1.0%	1.8%	-3.3%
c1ccc(-c2csc(NC3CCCCC3)n2)cc1	-0.9	2.82µM*	6.8%[15.4 µM]	-3.2%	-0.7%
CN(C)/C=N/C(=S)Nc1ccc(Cl)cc1Cl	-2.2	5.01µM*	-49.2%[15.4 µM]	2.2%	16.5%
COCCNC(=O)c1cnn2c(C(F)(F)F)cc(-c3ccc(C)cc3)nc12	-2.2	-11.1%	-77.6%	35.5µM*	-7.6%
CCNC(=O)C1(C)CCCN1C(=O)c1cc(OC)c(OC)c(OC)c1 (configuration not stated)	0.0	0.0%	.	.	.
Cc1cc(OCc2cc(C(=O)N(C)C3CCOC3)no2)cc(C)c1Cl (configuration not stated)	0.9	2.82µM*	24.7%	-20.8%	14.1%
Cc1cc(C)cc(NC(=O)Nc2ccc3c(c2)CCC3)c1	-1.5	51.6%	-55.0%	0.1%	6.3%
Cc1cccc(Cn2c(=O)n(Cc3ccc4c(c3)OCO4)c(=O)c3oc4ccccc4c32)c1	.	.	.	.	24.4%
O=C(NCCc1ccccc1)c1cc(-c2ccccc2)nc2n[nH]c(-c3ccccc3)c12	.	.	.	.	-8.0%
CCN(c1ccccc1)C1SC(=O)N(c2ccccc2)C1=O (configuration not stated)	.	-2.9%	.	.	.
CCn1nc(C(=O)OCC(=O)NCC(C)C)c2ccccc2c1=O	-0.7	-4.6%	12.2%[15.4 µM]	-15.4%	0.9%
O=C(Cn1cc(SCc2cccc(F)c2)c2ccccc21)N1CCOCC1	.	.	.	.	-8.2%
CCC(C(=O)NCCc1ccccc1)n1nc(C)n2c(cc3sccc32)c1=O (configuration not stated)	.	.	.	.	-2.1%
SMILES	IL2 activator	BRCA1 expr act	gsp ag	gsp antag	mIDH1 inhibitor
CCOC(=O)c1ccc(NC(=O)c2ccc(C)c(S(=O)(=O)N3CCOCC3)c2)cc1	-2.0	-109.5%	0.4%	28.2µM*	2.1%
O=C1NC[C@@H](CCCCN2C[C@H](Cc3ccccc3)N(CCc3ccc(O)cc3)C(=O)C2=O)N(CCc2ccccc2)C1=O	-0.1	0.3%	.	.	.
COc1cc(Cl)ccc1OCc1cc(C(=O)N(C)C2CCOC2)no1 (configuration not stated)	-4.7	12.6µM*	15.9%	15.3%	-4.4%
CC(=O)N1N=C(c2ccc(C)cc2)CC1c1ccc2c(c1)OCO2 (configuration not stated)	-2.4	4.47µM*	15.0%[15.4 µM]	?	16.5%
Cc1cc(/C=C2\SC(=S)NC2=O)c(C)n1C1CC1	-2.4	12.6µM*	5.5%	?	-7.0%
CN(C)c1ccc(/C=C2\CCc3cc(N)ccc32)cc1	.	-7.8%	.	.	.
Cc1c(C(=O)N2CCCC2)oc2c1-c1nn(CC(=O)NCc3ccccc3F)cc1CC2	.	.	.	.	0.0%
c1ccc(-c2cnnc(N3CCCCC3)n2)cc1	0.1	7.94µM*	?	3.9%	6.0%
Cc1nnc(NC(=O)c2ccc3c(c2)OCO3)s1	-0.8	5.62µM*	5.3%[15.4 µM]	-3.1%	19.7%
O=C(NCCc1ccccc1)c1cnc2n(c1=O)CCS2	-3.1	7.08µM*	-5.1%[15.4 µM]	-1.8%	-4.8%
COC(=O)C1=C(C)NC(=O)/C1=C\c1cc(C)n(-c2ccccc2)c1C	-0.1	7.08µM*	-26.1%	-18.9%	-8.4%
COc1ccc(NC(=O)Nc2ncccc2C)cc1	-0.3	?	3.5%	-2.1%	-5.8%
O=C(NCc1ccccc1)NC1COc2ccccc2C1 (configuration not stated)	.	.	.	.	30.4%
CCOc1ccc2nc(N3CCCC(C(=O)NCC4CCCO4)C3)sc2c1 (configuration not stated)	0.9	10µM*	-28.0%	-0.9%	-2.4%
O=C1c2ccccc2C(=O)C1c1ccccn1	-0.1	2.51µM*	6.5%	4.0%	3.1%
CCOc1ccc(-n2c(=O)c3sc4ccccc4c3n(Cc3ccc(F)cc3)c2=O)cc1	.	-0.1%	.	.	4.0%
COc1ccc(C(=O)NC(=O)Nc2ncccc2C)cc1	-1.3	2.82µM*	-30.3%	4.8%	6.7%
O=C(Nc1nc(-c2cccc(Br)c2)cs1)Oc1ccccc1	-0.5	?	-10.9%	-12.3%	-2.8%
COC(=O)N/N=C\c1ccccc1OC/C=C/c1ccccc1	-1.5	11.2µM*	12.9%	-6.3%	-4.3%
O=C(COc1ccccc1)NNc1c2ccccc2nc2ccccc12	1.2	-72.3%	-50.6%	39.8µM*	9.4%
Cn1c(=O)c2[nH]c(CCc3ccncc3)nc2n(C)c1=O	0.4	-39.9%	?	12.6%	-5.6%
O=C(NCc1ccccn1)c1ccc(N2CCCC2=O)cc1	2.0	12.6µM*	0.9%	3.0%	3.7%
O=C(O)c1ccccc1CSc1nc2ccccc2o1	2.0	8.91µM*	5.4%	-10.0%	-0.9%
O=C(Cc1cccs1)Nc1nc2c(s1)CCCC2	0.8	3.98µM*	?	4.3%	2.2%
O=C(c1cc2cc(Cl)ccc2o1)N1CCCCCC1	-1.0	?	20.5%	1.1%	6.1%
COc1ccc(C(=O)Nc2ccc(N3CCN(C)CC3)cc2)cc1OC	-1.3	2µM*	?	-24.1%	-4.6%
Cc1ccc(F)cc1C(=O)N1CCOCC1c1cc(C(=O)Nc2ccccc2)no1 (configuration not stated)	-0.2	7.5%	.	.	.
Cc1ccn2c(Cc3ccccc3)c(-c3ccccc3)nc2c1	-1.0	12.6µM*	3.3%	.	18.4%
O=C(OCC(=O)N1CCCC1)c1ccccc1O	1.8	20µM*	?	13.8%	-0.1%
CC(=O)c1ccc(OCc2cc(C(=O)N(C)C3CCOC3)no2)cc1 (configuration not stated)	-1.9	12.6µM*	20.2%	11.1%	-5.9%

From PubChem
